# Measurements taken from publication PMC4336329 (PLoS ONE, 2015).
# Screen size: about 310,000 compounds; about 14,000 (4.5%) showed an effect of 50% or more. Effects have a minus sign here. The entries come from a sample that favours strong results as a whole.
# Molecular target: human ether-à-go-go-related gene (hERG) potassium channel (human, UniProt Q12809)
# Test: primary screen, population patch clamp on CHO cells stably expressing hERG; higher = less effect of the substance
# 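Also: peak tail current of the secondary pulse compared with the same well before compound.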
# Chain of human ether-à-go-go-related gene (hERG) potassium channel (Q12809 whole entry, looked up): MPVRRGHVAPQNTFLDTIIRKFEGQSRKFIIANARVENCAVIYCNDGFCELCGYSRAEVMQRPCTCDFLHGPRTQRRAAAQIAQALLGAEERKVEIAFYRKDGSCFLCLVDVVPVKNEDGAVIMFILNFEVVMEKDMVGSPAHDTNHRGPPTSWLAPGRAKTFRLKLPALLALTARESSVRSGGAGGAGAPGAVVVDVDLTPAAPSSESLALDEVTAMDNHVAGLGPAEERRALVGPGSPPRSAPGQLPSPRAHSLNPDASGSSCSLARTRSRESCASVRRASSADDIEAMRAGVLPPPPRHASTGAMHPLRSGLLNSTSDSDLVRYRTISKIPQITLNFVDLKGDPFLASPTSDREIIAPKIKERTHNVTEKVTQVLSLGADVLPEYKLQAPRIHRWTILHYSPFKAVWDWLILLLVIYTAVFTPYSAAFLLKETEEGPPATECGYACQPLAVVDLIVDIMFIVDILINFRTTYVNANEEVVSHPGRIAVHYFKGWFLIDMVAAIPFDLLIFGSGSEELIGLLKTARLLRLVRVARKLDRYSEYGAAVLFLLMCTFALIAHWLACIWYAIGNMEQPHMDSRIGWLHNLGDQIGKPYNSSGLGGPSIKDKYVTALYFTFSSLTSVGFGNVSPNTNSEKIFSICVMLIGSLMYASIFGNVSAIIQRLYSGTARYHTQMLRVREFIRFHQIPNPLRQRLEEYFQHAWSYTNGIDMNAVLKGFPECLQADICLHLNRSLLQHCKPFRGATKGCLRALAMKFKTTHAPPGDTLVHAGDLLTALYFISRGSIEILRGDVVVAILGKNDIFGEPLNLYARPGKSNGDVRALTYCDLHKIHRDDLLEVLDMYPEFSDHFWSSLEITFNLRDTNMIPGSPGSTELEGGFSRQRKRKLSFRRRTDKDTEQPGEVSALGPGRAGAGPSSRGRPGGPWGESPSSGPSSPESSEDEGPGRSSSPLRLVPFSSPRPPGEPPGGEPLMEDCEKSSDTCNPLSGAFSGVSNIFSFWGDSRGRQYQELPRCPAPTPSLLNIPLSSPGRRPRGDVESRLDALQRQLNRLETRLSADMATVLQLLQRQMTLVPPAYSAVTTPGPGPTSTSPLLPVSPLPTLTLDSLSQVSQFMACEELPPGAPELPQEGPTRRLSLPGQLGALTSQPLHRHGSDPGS
row,Compound,"hERG current change (%, negative = inhibition) at 10uM [%]"
1,CCOC(=O)C(C)On1c(SC(C)C(=O)OCC)nc2ccccc2c1=O (stereo not drawn),-53.5
2,CC1CCc2sc(C(=O)N3CCC(C(N)=O)CC3)cc2C1 (stereo not drawn),5.36
3,COc1ccc2c(C)c(CC(=O)N3CCN(C(=O)C4COc5ccccc5O4)CC3)c(=O)oc2c1C (stereo not drawn),-53.7
4,Cc1ccc(NC(=O)c2nsc(Cl)c2Cl)cc1,5.34
5,C=C(C)COc1ccc2c(C)c(CCC(=O)NC3CC3)c(=O)oc2c1,-2.92
6,O=C(CCCn1c(SCC(=O)NCCc2ccccc2)nc2ccccc2c1=O)NCC1CCCO1 (stereo not drawn),-22.8
7,CCC1(c2ccccc2)NC(=O)N(CC(=O)Nc2cc(Cl)ccc2N2CCN(C)CC2)C1=O (stereo not drawn),-60.8
8,Cc1nn(C)c2c(=O)c(=O)c2n(C)[nH]1,18
9,ON1C2CCCCC2N(O)C1c1ccccc1 (stereo not drawn),13.2
10,COc1ccc(CC(=O)N2CCC(n3nccc3NC(=O)C3CC3)CC2)cc1,13.7
11,CCN(CC)CCNC(=O)c1cc2cc3ccc(OC)cc3nc2o1,-18
12,CCN(Cc1cc2ccccc2[nH]c1=O)C(=O)C1CCCCC1,-13.3
13,CCOC(=O)Cc1csc(NC(=O)c2ccc(S(=O)(=O)N(CCOC)CCOC)cc2)n1,-1.25
14,Cc1nc(NC(=O)CN2CCCCC2)sc1C(=O)N(C)C,1.37
15,CC(=O)c1ccc(OCC(O)CN2CCN(Cc3ccccc3)CC2)cc1.Cl (stereo not drawn),-48.2
16,C=CCn1c(SCC(=O)N2CCOCC2)nc2ccccc2c1=O,-28.4
17,CCOC(=O)c1ccc(NC(=O)c2ccc(OC(C)C)c(OC)c2)cc1,-3.47
18,O=C(NCc1cccs1)C1CCN(S(=O)(=O)c2cccs2)CC1,-32.1
19,COC1CCN(C(=O)CC2C(=O)NCCN2CC(C)(C)C)CC1 (stereo not drawn),18.5
20,COc1ccc(CC2(CO)CCN(Cc3ccc(NC(C)=O)cc3)CC2)cc1,-57.4
21,CC(=O)N1CC(=O)Nc2ccc(C)cc2C1c1ccccc1 (stereo not drawn),14.7

row,Compound,"hERG current change (%, negative = inhibition) at 10uM [%]"
1,O=C(NCCC1=CCCCC1)C1CCCN(S(=O)(=O)c2ccc(F)cc2)C1 (stereo not drawn),19.6
2,CCCc1ccc2oc(C(=O)N3CCC(O)CC3)c(C)c2c1,-12.2
3,O=C(/C=C/c1ccc(Cl)cc1)Nc1ccc(CN2CCOCC2)cc1,-28
4,Cc1ccc(C)c(-n2cc(CNCCc3cnccn3)c(-c3ccccc3)n2)c1,-67.1
5,CCN(CC)CCNC(=O)c1cn(CC)c2ccc(S(=O)(=O)N(C)C)cc2c1=O,11.1
6,COCCOCC(O)CN1CCN(c2ccc(C)cc2)CC1.O=C(O)C(=O)O (stereo not drawn),-11.2
7,CCC(C(=O)Nc1ccccn1)c1ccccc1 (stereo not drawn),1.4
8,CCOC(=O)c1oc2ccccc2c1NC(=O)c1ccc(Cl)s1,11.7
9,COc1cccc(-c2nc(CS(=O)(=O)CC(=O)NCCC(C)C)c(C)o2)c1,-10.7
10,COc1ccccc1N1CCN(C(CNS(=O)(=O)c2ccc(C)cc2)c2cccnc2)CC1 (stereo not drawn),-38.9
11,Cc1cc2cccc(C)c2nc1SCC(=O)NNC(=O)c1ccco1,3.66
12,COCC(C)N1CCC(Oc2ccc(C(=O)NCc3ccccn3)cc2)CC1 (stereo not drawn),13.1
13,C[C@@H]1CC[C@@]23COC(=O)C2=CCC[C@@H]3[C@@]1(C)CC/C(=C/CO)CO,-6.27
14,CN1CCN(c2ccc(Cl)cc2NC(=O)CN2C(=O)NC(C)(c3ccccc3)C2=O)CC1 (stereo not drawn),-23.7
15,CCc1cc2c(=O)n(Cc3ccco3)c(SCC(=O)NCC3CCCO3)nc2s1 (stereo not drawn),-70.2
16,Cc1ccc(CNC(=O)CCCNC(=O)c2ccc(Cl)cc2)n1C,2.05
17,Cn1nnc2cc(C(=O)N3CCN(c4ccccc4)CC3)ccc21,-3.95
18,CCOc1cccc(CN2CCN(c3cccc(C(F)(F)F)c3)CC2)c1O,-46.6
19,COc1ccccc1OCCNC(=O)C(=O)c1c[nH]c2ccccc12,5.02
20,NC(=O)COc1ccc(-n2cnnn2)cc1,32.4
21,O=C(CCc1nc(-c2ccccc2F)no1)NCCN1CCc2ccccc2C1,-50.4
